# Measured values as given in the supplement of paper PMC10732440.
# ± gives the standard deviation of the averaged measurements.
# Test system: Caenorhabditis elegans N2 infected with Nematocida parisii ERTm1
# Experiment: progeny production relative to DMSO uninfected control; higher = more progeny despite microsporidia infection (inhibition of infection with low host toxicity)
# Conditions: infection time 6 days
# In short: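 Wild-type C. elegans L1 larvae, synchronised by bleaching, were added at 100 per well to 96-well plates containing K-medium, E. coli OP50 and 15,000 N. parisii spores/μL, and compound was pinned in to 100 μM or 40 μM in 1% DMSO. The plates were shaken at 21°C for 6 days, after which worms were stained with Rose Bengal, scanned on a flatbed scanner and counted using WorMachine. Each compound and dose was run three times. Progeny production is expressed as a percentage of wells with vehicle but no spores, averaged over the replicates.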
SMILES,progeny production (40 µM) [%],progeny production (100 µM) [%]
C[C@H]1CC[C@@]2(O)C(C)(C)[C@@H]3CC[C@@]2(C)[C@H]1C3,6.77 ± 4.3,7.52 ± 7.7
Cn1cc(NC(=O)c2cc(NC(=O)c3ccc(/C=C/c4cnc5ccccc5c4)cc3)cn2C)cc1C(=O)NCCN1CCOCC1,7.6 ± 3.5,15.5 ± 5.6
CC1(C)Cc2c(C#N)c(SCCc3ccccc3)nc(N3CCOCC3)c2CO1,3.65 ± 0.7,18.8 ± 15
CN(C)CCNC(=O)c1cccc2cccnc12,5.46 ± 4.5,14.7 ± 8
CCC[C@@H]1C[C@@H](C(=O)N[C@@H]([C@H]2O[C@H](SC)[C@H](O)[C@@H](O)[C@H]2O)[C@H](C)Cl)N(C)C1,6.74 ± 4.3,7.36 ± 5.1
O=C(NCc1ccc2c3c(cccc13)C(=O)N2)c1cccs1,6.15 ± 4.4,9.75 ± 6.2
Nc1nc(=O)[nH]cc1F,5.01 ± 1.2,23.7 ± 7.4
Cc1cccc(CC(=O)N[C@H]2CCOC2=O)c1,3.04 ± 0.7,6.81 ± 3.6
O=C(O)COc1cccc2c1CC[C@](O)(COC(=O)N(c1ccccc1)c1ccccc1)C2,4.24 ± 0.25,15.6 ± 8.1
O=C(O)c1ccc(-n2nc(-c3ccccc3O)nc2-c2ccccc2O)cc1,4.83 ± 3,16.7 ± 7.4
CSC[C@H]1CN(Cc2c[nH]c3c(N)ncnc23)C[C@@H]1O,8.02 ± 2.9,15.3 ± 10
CCNC(=O)Nc1cn2c(-c3ncc(CC)cn3)cc(-c3cccnc3)cc2n1,3.09 ± 1.5,6.08 ± 4.7
O=C(Nc1ccccc1C(=O)O)c1cccc(Oc2ccccc2)c1,3.52 ± 1.3,16.2 ± 14
O=C(Nc1nnc(-c2ccc(Cl)cc2)o1)c1ccc(F)cc1,9.22 ± 7.4,12.6 ± 4.1
CCc1oc2ccccc2c1C(=O)c1ccc(O)cc1,11.4 ± 2.5,16.8 ± 0.54
CC(=O)Oc1ccccc1C(=O)Nc1ncc([N+](=O)[O-])s1,3.11 ± 1.7,10.8 ± 5.3
NC(=O)c1nccn([C@@H]2O[C@H](CO)[C@@H](O)[C@H]2O)c1=O,6.9 ± 2.3,10.3 ± 7.2
CC(C)n1cnc2c(NCc3ccccc3)nc(NCc3ccccc3)nc21,7.59 ± 5.2,12.1 ± 7.2
CCCCSc1nc(N)c2[nH]c(=O)c(=O)n(Cc3ccccc3)c2n1,4.52 ± 1.9,20.2 ± 11
CCCCOC(=O)Nc1cc2nc(C3CCCCC3)[nH]c2cc1N(CC)CC,6.28 ± 3,13.5 ± 8.2
NC(=O)c1[nH]c2ccc(S(N)(=O)=O)cc2c1-c1ccccc1,4.85 ± 2.6,6.59 ± 2.8
CCc1cc(CCC(=O)Nc2ccccc2O)c(O)nc1C,4.5 ± 1.7,9.45 ± 3.1
CC[C@@H]1C(=O)OC[C@@H]1Cc1cncn1C,4.59 ± 1.7,11.8 ± 11
